Bioassay records from PubChem BioAssay.
The list is not random: actives were taken first. Their share in the collection is about 7.5%.
SMN2 splice enh – enhancers of SMN2 splice variant expression. Potency, µM (doses to about 46.1 µM), for the others: top-dose activity change, positive = activation, actives largely listed as activators. HEK293 SMN2-luciferase splicing reporter, luminescence, 30-36 h. hit rate 2.8% among 210,000. AID 1458; also: % of control where 0% means no effect; nearly all actives have a fitted effect of over 55% in size
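HEK293 cells carry an SMN2 […]–luciferase reporter in which exon 7 inclusion puts luciferase in frame. Cells were plated 10-12 h before compound addition, then incubated 30-36 h at 37C. ONE-Glo luminescence was read; sodium butyrate at 4.5 mM final served as control.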
KinaseGlo FLuc – counter-screen: inhibitors of Kinase-Glo firefly luciferase | Kinase-Glo luciferase, ATP luminescence, 8 min | Potency, µM (doses to about 38.3 µM), for the others: at the top dose activity change, negative = inhibition, actives largely listed as inhibitors | hit rate 0.28% among 200,000; also: % is scaled to controls: 0 for no effect and ±100 for the full control effect; nearly all actives have a fitted effect of over 60% in size
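Substrate mix (final 50 mM imidazole pH 7.2, 50 mM KCl, 7 mM MgCl2, 10 uM ATP, 0.01% Tween 20, 0.05% BSA) plus pin-tool compound, then Kinase-Glo detection mix; 8 min ambient, luminescence read.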
NPC1 promoter act – activators of NPC1 promoter; Huh7 NPC1 promoter luciferase reporter, 24 h; Potency, µM (top dose mostly 9.22 µM), inactives show at the highest dose activation, most hits filed as activators; hit rate 2.4% among 320,000; AID 485313; also: % of control where 0% means no effect; nearly all actives have a fitted effect of over 60% in size
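Stably transfected Huh7 (NPC1 promoter→luciferase), 1500 cells/well in Opti-MEM + 10% FBS, 2 h settle, then compound 24 h at 37 °C. Luminescence after 10 min with Amplite reagent.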
FLuc modulator – firefly luciferase modulation, counter-screen for miR-21 project. P08659. purified FLuc, Km substrates, luminescence inhibition. Potency, µM (doses to about 57.5 µM), for the others: at the top dose activity change, negative = inhibition, hits mostly inhibitors. hit rate 6.9% among 360,000. AID 588342;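 also: plate controls were vehicle for no effect and reference inhibitor for full effect; nearly all actives have a fitted effect of over 55% in size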
Target sequence (P08659 whole entry, looked up): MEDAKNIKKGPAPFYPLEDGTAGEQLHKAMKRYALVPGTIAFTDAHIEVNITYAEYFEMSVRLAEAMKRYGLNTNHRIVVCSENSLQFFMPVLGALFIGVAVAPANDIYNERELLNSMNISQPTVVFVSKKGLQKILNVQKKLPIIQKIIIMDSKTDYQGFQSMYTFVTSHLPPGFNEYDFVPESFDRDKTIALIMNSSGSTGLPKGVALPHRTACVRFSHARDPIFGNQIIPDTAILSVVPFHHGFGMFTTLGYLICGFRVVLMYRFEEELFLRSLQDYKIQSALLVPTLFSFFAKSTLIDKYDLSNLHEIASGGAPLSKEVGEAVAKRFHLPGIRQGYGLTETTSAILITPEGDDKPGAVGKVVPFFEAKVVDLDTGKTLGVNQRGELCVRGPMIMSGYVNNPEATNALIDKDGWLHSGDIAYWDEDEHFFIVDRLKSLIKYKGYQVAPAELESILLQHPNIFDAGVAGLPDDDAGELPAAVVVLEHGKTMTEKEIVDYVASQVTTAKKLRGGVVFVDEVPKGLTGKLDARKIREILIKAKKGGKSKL
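Purified P. pyralis luciferase, 10 nM final, with Km-level 10 uM D-luciferin and 10 uM ATP in 50 mM Tris acetate pH 7.5, 10 mM Mg acetate, 0.01% Tween-20, 0.05% BSA; 6-point qHTS titration about 60 µM downward; luminescence read.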
Rab9 promoter act – Rab9 promoter activation; Huh7 Rab9 promoter-luciferase reporter, luminescence, 24 h; Potency, µM (titrated, usually from 9.22 µM), without a hit: top-dose activation, negative = inhibition, actives largely listed as activators; hit rate 2.8% among 320,000; also: % of control where 0% means no effect; nearly all actives have a fitted effect of over 60% in size
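Steps: seed 1500 Huh7 Rab9-luc cells per well, rest 2 h at 37 °C; add compound in DMSO; incubate 24 h; add luciferase reagent, 10 min ambient; read luminescence.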
ELG1 genotox – genotoxicity induction in ELG1-luciferase HEK293T cells. HEK293T ELG1-luciferase reporter, luminescence, 16 h. Potency, µM (series often up to 46 µM), for the others: top-dose activity change, positive = activation, usual class: activators. hit rate 1.3% among 330,000; also: % of control where 0% means no effect; nearly all actives have a fitted effect of over 60% in size
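Cells (2,000/well) expressing the ELG1-luciferase fusion are dosed by pin tool and kept 16 hr at 37 °C, 5% CO2. Signal comes from ONE-Glo luciferase reagent after 30 min at room temperature.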
An asterisk follows results filed as active; u = inconclusive; x = no result given; [ ] = remark or other dose. Calls follow the shape of the dose curve; as a rule, active = well fitted curve in the direction sought with a large enough effect; inconclusive = small, poorly fitted or top-dose-only effect, or another doubt; inactive = no such curve, though single readings can be large; an effect the other way counts as inactive or inconclusive. Potency is read from the fitted curve at half-maximal effect.

SMILES	SMN2 splice enh	KinaseGlo FLuc	NPC1 promoter act	FLuc modulator	Rab9 promoter act	ELG1 genotox
COc1cccc([C@@H]2Oc3ccc(Br)cc3C(=O)[C@H]2O)c1	u	3%	x	x	x	x
Cc1ccccc1C(=O)Nc1cccc(C(=O)N/N=C/c2cc(Cl)cc([N+](=O)[O-])c2O)c1	x	x	1%	21µM*	1%	14%
CC(C)CCNC(=O)N1CCN(S(=O)(=O)c2ccc3c(ccn3C)c2)CC1	x	x	x	-1%	x	x
Cc1ccc(-c2cc3nc(-c4ccccc4)cc(N)n3n2)cc1	7.1µM*	-4%	u	u	1.8µM*	u
Cc1oc(-c2ccccc2F)nc1Cn1c(SCc2cccc(Cl)c2)nc2ccncc21	10%	x	x	u	x	x
N.N.O=C(O)C1(C(=O)O)CCC1.[Pt+2]	x	x	4%[46.1 µM]	x	0%[46.1 µM]	x
Cc1cc(NC(=O)C(C)C)ncc1NC(=O)c1ccccn1	13µM*	-3%	u	u	3.2µM*	u
Cc1c(N)c(=O)n(-c2ccccc2)n1C	4%	-5%	-10%	-1%	-4%	-4%
CCOc1ccc2nc(NC(=O)c3nc(SC(C)C)ncc3Cl)sc2c1	3%	x	x	-13%	x	x
CC(C)(C)c1ccc(-c2noc(CNC(=O)c3ccco3)n2)cc1	x	x	0%	15µM*	6%	10%
Nc1nc2[nH]c(=O)[nH]c2c(=O)[nH]1	-6%	0%	x	x	x	x
C/C(=N/NC(=O)c1nnn(-c2nonc2N)c1-c1ccccc1)c1ccc2c(c1)OCO2	x	x	1%	-1%	1%	-11%
Cc1cc(N)n2nc(-c3ccccc3)cc2n1	7.9µM*	13µM*	u	1.1µM*	0.5µM*	9.2µM*
O=C(N/N=C/c1c[nH]c2ccccc12)c1cccc(O)c1	x	x	0%	11µM*	-4%	17%
COC(=O)[C@]1(Cc2ccccc2)N[C@H](CN(C)S(=O)(=O)c2ccc(C(C)(C)C)cc2)[C@@H]2C(=O)N(Cc3ccccc3)C(=O)[C@@H]21	x	x	x	x	x	1%
COc1ccc(-c2nc3ccccc3s2)cc1NC(=O)c1ccccc1OC	u	x	x	11µM*	x	x
CCCC(C)C(=O)Nc1ccc(C(N)=O)cc1 (stereo not drawn)	17%	-1%	-3%	5%	-3%	3%
CCCCNC(=S)NNC(=O)c1cc(C2CC2)nc2ccccc12	x	x	-6%	24µM*	1%	1%
O=C(O)CSC(=S)N1CCCC1	x	x	-2%	-3%	-2%	-2%
Cc1ccc(Nc2nc3ccccc3[nH]2)nc1	11µM*	-1%	2.8µM*	13µM*	2.8µM*	u
CCCCCCCCCCCCC/C=C/[C@@H](O)[C@H](CO)NC(=O)CCCCCCC	7%	1%	x	x	x	x
c1ccc(-c2cc(-c3ccccc3)c3c(n2)-c2ccccc2OC3)cc1	-4%	x	x	u	x	x
COc1ccc2nc(NC(=O)c3ccc(S(=O)(=O)N4CCCC(C)C4)cc3)sc2c1 (stereo not drawn)	x	x	x	0%	x	x
O=C(N/N=C/c1ccc(Br)cc1)c1ccc(Br)o1	11µM*	-8%	u	4.3µM*	3.2µM*	u
CCOC(=O)c1nn(-c2ccc3c(c2)CCN3C(C)=O)cc1O	10µM*	-11%	1.6µM*	3.8µM*	2.2µM*	1.6µM*
CC(=O)Nc1ccc(NC(=O)Nc2ccccc2)cc1	x	x	u	17µM*	u	17%
